LGR2 inh – inhibitors of bursicon-induced LGR2 CRE-luciferase signal, primary screen, cell-based, HEK293, CRE-luciferase reporter, bursicon stimulation. 380,000 tested, 0.35% active. bursicon-stimulated, 4 h. inhibition, % at 9.99 µM;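 active = drop in luminescence signal, shown as inhibition above about 50% in the replicate tests, limit read from the data, passing the limit was not always enough; inconclusive = probably only some replicates passing the limit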;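 note: agonist challenge used bursicon conditioned medium at about half maximal strength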
TWEAK Fn14 block – inhibitors of TWEAK-Fn14 signaling, primary screen, luciferase reporter cells, uHTS; TWEAK-stimulated Fn14 reporter cells, luciferase luminescence, 8 h; inhibition, % at 10 µM; 360,000 tested, 2% active; AID 1159606, 2016; in the data active = inhibition above about 50%
EWS-Fli inh – EWS/Fli-driven NR0B1 reporter inhibitors, primary screen, A673 cells, NR0B1 luciferase, luminescence, MLPCN library; viability-normalised; inhibition, % at 12.6 µM; 350,000 tested, 0.67% active; AID 651661, 2012;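 active = mean inhibition of at least 50% after viability correction, with every replicate also passing that limit; inconclusive = mean reaches 50% but only one of two replicates passes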;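 note: firefly luciferase signal divided by Alamar Blue viability fluorescence both relative to DMSO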
PAX8 reporter – inhibitors of PAX8-driven TPO luciferase reporter, primary screen, RMG-I cells, single concentration. SteadyGlo, 24 h. inhibition, % at 12.6 µM. 360,000 tested, 1.2% active;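 active = mean replicate inhibition at least 60% with every replicate also reaching 60%; inconclusive = only one of the two criteria is met; inactive = mean below 60% and not all replicates reaching 60%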;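 note: luciferase light reporting Pax8 driven TPO promoter activity; plate controls were median of neutral control wells for no effect and mitoxantrone controls for full effect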
TROY NFkB inh – inhibitors of TROY-driven NF-kB signaling, primary screen, Q293 LMP1-TROYcd cells, NF-kB luciferase, uHTS; Q293 LMP1-TROYcd NF-kB luciferase reporter, 4 h; inhibition, % at 10 µM; 360,000 tested, 0.98% active; AID 1347056, 2019;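 active = compounds whose plate-normalised and pattern-corrected inhibition of the luciferase reporter signal at the single screening dose is 50% or more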
Active calls of the source: *. Rows were chosen to be rich in hits. Some 2.8% of all compounds tested hit in one or more screens of this group.

For O=C(NCc1ccccc1)C(=O)Nc1cccc(C(=O)O)c1 the results were LGR2 inh 84*, TWEAK Fn14 block 9, EWS-Fli inh 57*, PAX8 reporter 59 and TROY NFkB inh -27.
`CCCCN(C)CCCNC(=O)c1cn(CC)c2ccc(S(=O)(=O)N3CCc4ccccc4C3)cc2c1=O` gave LGR2 inh 8, TWEAK Fn14 block 3, EWS-Fli inh 19, PAX8 reporter 17 and TROY NFkB inh 21.
O=C(C[C@@H]1C=C[C@H](NC(=O)Nc2cc(F)ccc2F)[C@@H](CO)O1)NCc1ccc2c(c1)OCO2 was read as LGR2 inh 19.
For C[C@H](CO)N1C[C@H](C)[C@@H](CN(C)Cc2ccncc2)Oc2ccc(NC(=O)Nc3cccc4ccccc34)cc2CC1=O the results were LGR2 inh 2 and PAX8 reporter 67*.
Screening C=CCN=C1NN=C(c2cc(C)n(CCOC)c2C)CS1 returned LGR2 inh inconclusive, TWEAK Fn14 block 41, EWS-Fli inh 85*, PAX8 reporter 56 and TROY NFkB inh 14.
C[C@H](CO)N1C[C@H](C)[C@@H](CN(C)C(=O)NC2CCCCC2)OCCCC[C@H](C)Oc2ccc(NC(=O)c3ccccc3)cc2C1=O was read as LGR2 inh -8, EWS-Fli inh 1 and PAX8 reporter -15.
Cc1ccc(O)c(-c2cc(C(=O)Nc3ccc(S(=O)(=O)N4CC(C)OC(C)C4)cc3)[nH]n2)c1 (stereo unspecified) was read as TWEAK Fn14 block 49, PAX8 reporter 22 and TROY NFkB inh 44.
For O=[N+]([O-])c1ccccc1-c1ccc(/C=N/n2cnnc2)o1 the results were TWEAK Fn14 block -3 and TROY NFkB inh 3.
`COCC(=O)Nc1ccc2c(c1)C(=O)N(C)C[C@H](OC)[C@H](C)CN(Cc1ccccc1OC)[C@@H](C)CO2` gave LGR2 inh 3 and EWS-Fli inh 7.
Screening COc1cccc(C(=O)Nc2ccc3c(c2)OC[C@H](C)N(C)C[C@H](C)[C@@H](OC)CN(C)C3=O)c1 returned LGR2 inh -6 and PAX8 reporter -5.
For CN1OC[C@@H]2CN[C@H](c3ccc(-c4ccc(C#N)cc4)cc3)C[C@@H]21 the results were LGR2 inh -29, TWEAK Fn14 block 8, EWS-Fli inh -77, PAX8 reporter -180 and TROY NFkB inh 39.
Screening O=C(NC(=S)Nc1cc([N+](=O)[O-])ccc1O)c1ccc2c(c1)OCO2 returned LGR2 inh inconclusive, TWEAK Fn14 block 71*, EWS-Fli inh -64 and TROY NFkB inh 70*.
For O=C(/C=C/c1ccc(NC(=O)c2ccccc2-c2ccccc2C(=O)O)cc1)c1ccccc1 the results were LGR2 inh -1, TWEAK Fn14 block 59*, EWS-Fli inh -13, PAX8 reporter -2 and TROY NFkB inh -21.
Screening O=C(COc1ccc(Br)cc1Cl)NC(=S)N1CCc2ccccc21 returned LGR2 inh -55, TWEAK Fn14 block -70, EWS-Fli inh -10, PAX8 reporter -14 and TROY NFkB inh -38.
For C[C@@H]1CN([C@@H](C)CO)C(=O)c2cc(NS(=O)(=O)c3ccc(Cl)cc3)ccc2O[C@@H](C)CCCCO[C@H]1CN(C)Cc1ccc(C(F)(F)F)cc1 the results were LGR2 inh 24, EWS-Fli inh 21 and PAX8 reporter 102*.
For O=C(Nc1ccccc1-c1nnn(CC(=O)N2CCc3ccccc3C2)n1)C1CCC1 the results were TWEAK Fn14 block 71*.
O=C(Nc1ccccc1)N1N=C(c2ccc(F)cc2)CC1c1ccc(F)cc1 (stereo unspecified) was read as LGR2 inh -7, TWEAK Fn14 block 16, EWS-Fli inh -11, PAX8 reporter 82* and TROY NFkB inh -7.
`Nc1nnc(-c2cc3ccccc3oc2=O)s1` gave TWEAK Fn14 block -3 and TROY NFkB inh -47.
For Cc1ccccc1CS(=O)(=O)c1nnc([C@H](CC(C)C)NC(=O)OC(C)(C)C)o1 the results were LGR2 inh 9, TWEAK Fn14 block 22, EWS-Fli inh 1 and TROY NFkB inh 32.
Screening COc1ccc(-c2cc(=O)c3c(O)c(OC)c(O)cc3o2)cc1 returned LGR2 inh 47, TWEAK Fn14 block 54*, EWS-Fli inh -92 and TROY NFkB inh 3.
Screening O=C1C=CCCN1C(=O)/C=C/c1cccc(C(F)(F)F)c1 returned EWS-Fli inh 62* and PAX8 reporter 19.
COc1ccc(S(=O)(=O)N2CC[C@H]3[C@@H](CO)N(C)c4ccc(-c5ccc(F)cc5)cc4[C@H]32)cc1 was read as LGR2 inh 19, EWS-Fli inh -9 and PAX8 reporter -1.
For COc1ccc(C2=Nn3c(nnc3-c3ccccc3C(F)(F)F)SC2)cc1OC1CCOC1 (stereo unspecified) the results were LGR2 inh 3, TWEAK Fn14 block -23, EWS-Fli inh 32, PAX8 reporter 23 and TROY NFkB inh 8.
Screening COc1cccc2cc(C(=O)NCc3ccco3)c(=Nc3ccc(C(=O)O)cc3)oc12 returned LGR2 inh -4, TWEAK Fn14 block 71*, EWS-Fli inh -13 and TROY NFkB inh 42.
Screening N#Cc1c(NC(=O)Cn2c(=O)oc3ccccc32)oc(-c2ccccc2)c1-c1ccccc1 returned LGR2 inh 14, TWEAK Fn14 block -14 and TROY NFkB inh 68*.
For O=C(CCN1C(=O)/C(=C/c2ccccc2Cl)SC1=S)N1CCOCC1 the results were LGR2 inh 24, TWEAK Fn14 block 12, PAX8 reporter 1 and TROY NFkB inh -33.
Screening CCCC(=O)Nc1ccc2c(c1)OC[C@@H](C)N(Cc1cc(-c3ccccc3)on1)C[C@@H](C)[C@H](OC)CN(C)C2=O returned LGR2 inh 8 and EWS-Fli inh 5.
For COc1ccc(OC)c(Nc2cc(C)nc3ccc(C)cc23)c1 the results were LGR2 inh 6, TWEAK Fn14 block 9, EWS-Fli inh 57*, PAX8 reporter 30 and TROY NFkB inh -20.
For CCCc1nn(C)c(C(=O)Nc2ccccc2)c1Cl the results were LGR2 inh 31, TWEAK Fn14 block 81* and TROY NFkB inh 76*.
Cc1cccc(NC(=O)c2ccc3c(Cl)c4c(nc3c2)CCCC4)n1 was read as LGR2 inh -69, TWEAK Fn14 block 63*, EWS-Fli inh 14, PAX8 reporter -167 and TROY NFkB inh 71*.
Screening C[C@@H]1CN([C@@H](C)CO)C(=O)Cc2cc(NS(=O)(=O)c3ccccc3)ccc2O[C@@H]1CN(C)C(=O)Nc1cccc2ccccc12 returned LGR2 inh 11, EWS-Fli inh 6 and PAX8 reporter 73*.
`CC(=O)c1cccc(NC(=O)C2Cc3c(-c4ccccc4Oc4ccccc4)ccnc3O2)c1` (stereo unspecified) gave LGR2 inh 40, TWEAK Fn14 block 51*, EWS-Fli inh 8, PAX8 reporter 21 and TROY NFkB inh 48.
`Cc1cccc(NC(=O)c2onc3c2CCCC3)n1` gave LGR2 inh 77*, TWEAK Fn14 block 80*, EWS-Fli inh 71*, PAX8 reporter 31 and TROY NFkB inh 52*.
`COCCNC(=O)C1CCC(Cn2c(=S)[nH]c3ccccc3c2=O)CC1` (stereo unspecified) gave TWEAK Fn14 block -14, PAX8 reporter -9 and TROY NFkB inh -12.

Assay outcomes from PubChem BioAssay.
